Bioassay records as filed in PubChem.
GPR151 activ: activates the human receptor GPR151; AID 1508602; Q8TDV0; actives 1% (n = 650,000); PathHunter beta-arrestin GPR151 cells, luminescence; activation, % at 11.2 µM; in the data active = activation above about 4.9%;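 note: 0% = median of compound wells and 100% = cells with positive control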
TEAD-YAP inh: TEAD-YAP interaction inhibition; HEK-TIYL cells, TEAD-Gal4/YAP UAS-luciferase luminescence; inhibition, % at 9.12 µM; actives 1.4% (n = 640,000); AID 1259422; in the data active = inhibition above about 32%;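 note: 0% = median of test compound wells and 100% = reference inhibitor wells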
FBW7 act: activators of human E3 ligase FBW7; AID 1259310; normalized activity (activation), % at 26.1 µM; AlphaScreen FBW7–phospho-cyclin E peptide binding, activator screen; actives 0.13% (n = 650,000); Q969H0; in the data active = normalized activity above about 1.9%;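 note: purified mutant Fbw7 with reduced substrate affinity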
Target sequence (Q969H0 whole entry, looked up): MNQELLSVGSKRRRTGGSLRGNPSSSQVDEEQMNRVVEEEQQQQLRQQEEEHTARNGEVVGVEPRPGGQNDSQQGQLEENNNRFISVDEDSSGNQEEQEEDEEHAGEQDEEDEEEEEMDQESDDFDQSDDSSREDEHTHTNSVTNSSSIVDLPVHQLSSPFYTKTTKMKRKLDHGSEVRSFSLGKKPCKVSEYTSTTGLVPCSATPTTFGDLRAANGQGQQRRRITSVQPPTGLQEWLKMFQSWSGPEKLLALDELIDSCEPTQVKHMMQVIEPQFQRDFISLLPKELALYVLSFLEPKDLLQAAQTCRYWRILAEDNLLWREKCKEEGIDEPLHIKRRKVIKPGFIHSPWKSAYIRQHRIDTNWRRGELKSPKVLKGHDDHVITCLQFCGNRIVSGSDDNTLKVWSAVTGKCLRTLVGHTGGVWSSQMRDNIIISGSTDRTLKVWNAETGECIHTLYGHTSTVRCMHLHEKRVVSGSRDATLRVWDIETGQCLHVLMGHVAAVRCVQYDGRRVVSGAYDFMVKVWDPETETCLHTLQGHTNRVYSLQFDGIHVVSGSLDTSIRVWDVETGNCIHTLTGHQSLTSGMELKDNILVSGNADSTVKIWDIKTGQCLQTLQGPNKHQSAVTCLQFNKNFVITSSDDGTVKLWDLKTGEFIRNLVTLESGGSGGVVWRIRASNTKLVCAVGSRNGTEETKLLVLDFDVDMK
MITF primary: inhibitors of human MITF; AlphaScreen MITF homodimerization, bead proximity signal; AID 1259374; inhibition, % at 2.6 µM; O75030; actives 0.91% (n = 650,000); in the data active = inhibition above about 50%;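 note: 0% = vehicle wells with protein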
* marks the source's active call; other numbers are inactive results; . = no result shown; ! = not confirmed by another sample. Rows were chosen to be rich in hits. Some 3.5% of all compounds tested hit in one or more screens of this group.

SMILES | GPR151 activ | TEAD-YAP inh | FBW7 act | MITF primary
CN(C(=O)Cc1ccccc1)[C@H](CN1CCCC1)c1ccccc1 | 0 | . | 1.9* | 2
C[CH2][Hg][S]c1ccccc1C(=O)O | 4 | 74* | 0 | -6
COc1cc(CN2CCN(CCO)CC2)cc(OC)c1OC | 0 | 10 | 0 | 1
CCCC(=O)c1ccc(N2CCN(C)CC2)c(F)c1 | 0 | -46 | 0 | -3
COc1ccc(OC)c(C2=NCC(=O)Nc3c2oc2ccc(Cl)cc32)c1 | 3 | 59* | 0 | 11
CCC(C)N1CCN(Cc2cccc(C)c2)CC1 (centres undefined) | 1 | -1 | 0 | 37
O=c1c2ccccc2nc(/C=C\c2ccccc2F)n1-c1ccc(F)cc1Cl | 0 | -5 | 0 | -5
CCN1CCC(O)(c2ccccc2)C(C(=O)c2ccccc2)C1 (centres undefined) | -1 | 4 | 2.0* | 9
CC1=C(O)C(=O)C=C2C1=CC=C1[C@@]2(C)CC[C@@]2(C)[C@@H]3C[C@](C)(C(=O)O)CC[C@]3(C)CC[C@]12C | -1 | 43* | 0 | -13
CN1C(=O)NC(=O)/C(=C/c2ccc(I)o2)C1=O | 0 | 6 | -1 | 63*
CN1CCN(c2cccc3c2C(=O)c2ccccc2C3=O)CC1 | 0 | 37* | 0 | 7
C#CCOc1ccccc1/C=C/[N+](=O)[O-] | -2 | 46* | 0 | 2
CCCCC/C=C\C/C=C\C/C=C\C/C=C\CCCC(=O)N[C@@H](C)C(=O)O | 1 | . | . | 1
COc1cc(Br)c([N+](=O)[O-])cc1[N+](=O)[O-] | 0 | 43* | 0 | 37
CNC(=O)Oc1ccc2c(c1)[C@]1(C)CCC(C)[C@@H]1C2C (some centres undefined) | 2 | -7 | 0 | 5
O=C(c1noc2c1COc1ccccc1-2)N1CCC2(CC1)OCCO2 | -6 | 75* | 1 | 10
C[C@@H]1O[C@@H](O[C@H]2C[C@@H](O)[C@]3(CO)C4C(CC[C@]3(O)C2)[C@@]2(O)CC[C@H](C3=CC(=O)OC3)[C@@]2(C)C[C@H]4O)[C@H](O)[C@H](O)[C@H]1O (some centres undefined) | 0 | 99* | 0 | 0
CN1CC(=O)N2CCN(Cc3cccc4cccnc34)C[C@@H]2C1=O | 0 | -16 | 0 | -11
CC1CCN(Cc2ccc(NC(=O)CCc3nc(C4=CCN(C)CC4)no3)cc2)CC1 | 2 | 8 | 3.9* | 50
COC1=CC23CCCN2CCc2cc4c(cc2C3C1O)OCO4 (centres undefined) | -2 | -8 | 0 | 18
CCN(CC)c1ccc(CNCCc2c(C)[nH]c3ccccc23)cc1 | 0 | 9 | 0 | 75*
CCCCn1c(=O)c(C(=O)NCCCO)c(O)c2ccccc21 | 0 | -12 | -1 | -7
COc1ccc(CN2CCN(Cc3cccc(C)c3)CC2)cc1 | -2 | 4 | 0 | 31
COC1=CC(=O)O[C@H](/C=C/c2ccc3c(c2)OCO3)C1 | 1 | 78* | 1 | 1
C1=C(c2cccnc2)Nc2nnnn2C1c1cccs1 (centres undefined) | 1 | -10 | 0 | 5
SMILES | GPR151 activ | TEAD-YAP inh | FBW7 act | MITF primary
COc1ccc(-n2cnc3cc(C(=O)N4CCC5(CC4)OCCO5)ccc32)cc1 | 0 | 48* | 0 | 2
CC[n+]1c(/C=C/N(C)c2ccccc2)sc2ccc(OC)cc21 | 0 | 79* | 0 | 10
COc1ccc(C[C@H]2NC[C@H](O)[C@H]2OC(C)=O)cc1 | 4 | 103* | 0 | -4
O=C1/C(=C/c2cccnc2)N2CCC1CC2 | 0 | -7 | 0 | 2
O=C1C=C2C(=CCOC2O)O1 (centres undefined) | 0 | 39* | 0 | 29
O=C(CN1CCCCC1)Nc1ccc(Br)cc1C(=O)c1ccccc1 | 1 | 1 | 0 | -6
CC(C)n1ccc(C(=O)Nc2cc3ccccc3oc2=O)n1 | -5 | 63* | 0 | -4
O=C1NC(=S)N(c2ccccc2F)C(=O)/C1=C\c1ccco1 | 0 | -8 | 0 | 72*
COc1ccc(N2C(=O)NC(=O)/C(=C/c3ccc(Br)o3)C2=O)cc1 | 3 | 3 | 0 | 73*
O=[N+]([O-])c1cccc(CN2CCN(Cc3ccccc3)CC2)c1 | -1 | 2 | 0 | 36
O=C(c1cc(-c2ccccc2)on1)N1CCC2(CC1)OCCO2 | -5 | -52 | 0 | 4
COc1cc(C)c(/C=C/[N+](=O)[O-])cc1C(C)C | 0 | 37* | 0 | -9
O=Cc1cn(Cc2cccc([N+](=O)[O-])c2)c2ccccc12 | -1 | 48* | -1 | -4
CC(=O)O[C@H]1CC[C@]2(C=O)C3CC[C@]4(C)[C@@H](C5=CC(=O)OC5)CC[C@]4(O)[C@@H]3CC[C@]2(O)C1 (some centres undefined) | 0 | 102* | 0 | 5
N#CC(C#N)=Cc1ccc(N2CCCC2)c(F)c1 | -1 | 18 | 0 | 16
CC1=CC(=O)NP(=O)(Oc2ccc3ccccc3c2)N1 (centres undefined) | 0 | 11 | 1.9* | -1
Cc1ccc(OCC(=O)N2CCN(Cc3c[nH]c4ccccc34)CC2)cc1 | 3 | 9 | 0 | 15
Cc1cccc(N2CCN(C(=O)CCc3nc(C4=CCN(C)CC4)no3)CC2C)c1 (centres undefined) | 0 | 13 | 4.1* | 24
CCc1ccccc1NC(=O)CCc1nc(C2=CCN(C)CC2)no1 | 0 | -1 | 0 | 3
CN1CC=C(c2noc(CCC(=O)Nc3nc4ccccc4s3)n2)CC1 | -1 | -30 | 1 | 29
CCOC(=O)C1=C(N)Oc2c(c(=O)oc3ccccc23)C1c1ccccc1F (centres undefined) | 1 | 2 | 0 | -2
O=C(Oc1cccc2cccnc12)N1CCCCC1 | 0 | -2 | 0 | 7
Cc1cccc(CN2CCN3C(=O)[C@H](CO)NC(=O)[C@H]3C2)n1 | 2 | 2 | 0 | -1
Cn1cccc1/C=C1/C(=O)NC(=S)N(c2ccc(Cl)cc2)C1=O | -2 | 1 | 0 | 21
COc1ccc(/C=C/c2cc(O)cc(O)c2)cc1 | -6 | 92* | 0 | -3
SMILES | GPR151 activ | TEAD-YAP inh | FBW7 act | MITF primary
CCN1CCN(c2ccc(NC(=S)NC(C)=O)cc2Cl)CC1 | -1 | 43* | 0 | -11
N#Cc1ccccc1NC(=O)C(Cl)(Cl)Cl | 1 | 7 | 0 | 6
O=C(COc1ccccc1Cl)N1CCN(Cc2ccccc2)CC1 | 0 | -4 | 0 | 0
CCN1CCN(Cc2cccc([N+](=O)[O-])c2)CC1 | 0 | -2 | 0 | -11
CN(C)c1ccc(CN2CC3CC(C2)c2cccc(=O)n2C3)cc1 (centres undefined) | 1 | 11 | 0 | 6
Cc1ccc(-n2c(/C=C/c3ccccc3O)nc3ccc(I)cc3c2=O)cc1 | 0 | 7 | 0 | 9
Cc1cc(CNC(=O)c2c(Cc3ccccc3C)n(Cc3ccncc3)c(C)cc2=O)on1 | 1 | 4 | 0 | 6
CCOC(=O)C1C2NC(=S)N(c3ccc(Br)cc3)C1(C)Oc1ccc(OC)cc12 (centres undefined) | -1 | 63* | 0 | 17
